Results filed as inconclusive are left out. Unmarked numbers belong to inactive results. Activity calls are given as the source filed them. The call rests on the fitted dose curve; in most records, active means well fitted inhibition curve with a large enough effect in the repeat runs; inconclusive means weak or mixed curves; inactive means no such curve, though single readings can be large or run the other way.
On the % scale 0 is the no-effect control and ±100 the full control effect; potency means the concentration at half of the fitted maximal effect.

Chain of Cytochrome P450 3A4 (Homo sapiens) (P08684 whole entry, looked up): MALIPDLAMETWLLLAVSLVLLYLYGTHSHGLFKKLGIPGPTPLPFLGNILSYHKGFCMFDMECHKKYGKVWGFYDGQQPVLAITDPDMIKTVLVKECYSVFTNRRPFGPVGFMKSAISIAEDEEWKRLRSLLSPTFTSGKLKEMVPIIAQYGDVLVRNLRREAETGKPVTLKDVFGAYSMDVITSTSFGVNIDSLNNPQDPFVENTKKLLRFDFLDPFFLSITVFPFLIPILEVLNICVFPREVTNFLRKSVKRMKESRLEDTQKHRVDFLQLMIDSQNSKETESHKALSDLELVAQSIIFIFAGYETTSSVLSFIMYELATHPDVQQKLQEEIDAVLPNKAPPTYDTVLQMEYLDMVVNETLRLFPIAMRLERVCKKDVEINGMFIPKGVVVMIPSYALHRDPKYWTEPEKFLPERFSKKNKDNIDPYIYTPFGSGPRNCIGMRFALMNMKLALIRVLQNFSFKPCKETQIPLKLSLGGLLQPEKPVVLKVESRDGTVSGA

The experiment concerns the target Cytochrome P450 3A4 (Homo sapiens) (UniProt P08684). The experiment in a line: Cytochrome P450 Family 3 Subfamily A Member 4 (CYP3A4) small molecule antagonists: luciferase reporter qHTS assay (AID 1671201). Further: nearly all actives have a fitted effect of over 50% in size. To be noted: P450-Glo CYP3A4 enzyme, luciferin luminescence, 1 h; series mostly up to 115 µM; activity change, negative = inhibition: at the top concentration. The source says:
National Center for Advancing Translational Sciences [NCATS]
U.S. Environmental Protection Agency [EPA]
National Institutes of Environmental Health Sciences [NIEHS]
National Toxicology Program [NTP]
U.S. Food and Drug Administration [FDA]
Cytochrome P450 (CYP) enzymes are membrane-bound hemeproteins that play a key role in metabolism of drugs and xenobiotics. Evaluation of the effect of chemicals on CYP isozymes is useful to minimize the adverse drug reactions and toxicities in drug development process. Tox21 chemicals were tested for their effect on CYP enzyme activities by using P450-Glo (TM) screening systems (Promega Corporation, Madison, WI). These systems provide a luminescent method containing proluciferin substrates and are converted to luciferin products by CYP isozymes. The luciferin products formed are detected with a luciferin detection reagent, and the amount of light produced is proportional to CYP activity. P450-Glo (TM) CYP3A4 screening system (Catalog. No. V9910) was used to detect the compounds that interfere in CYP3A4 activity. The positive control compound used for CYP3A4 assay is ketoconazole (Sigma-Aldrich, St. Louis, MO).
Tox21 Assay Protocol Summary:
Two ul of enzyme-substrate mix was dispensed into medium binding white/solid 1536-well plates (Greiner Bio-One North America Inc., Monroe, NC) using a BioRaptr Flying Reagent Dispenser (FRD, Beckman Coulter, Brea, CA). Compounds dissolved in DMSO and positive control (ketoconazole) were transferred to the assay plates at 23 nl using a Pintool station (Wako, San Diego, CA). The assay plates were incubated at room temperature for 10 min. Then 2 ul of NADPH regeneration solution was added to each well of the assay plates using an FRD and incubated at room temperature for 1 h. The reaction was stopped by adding 4 ul of detection reagent using an FRD and after 20 min incubation at room temperature the luminescence signal was measured using a ViewLux plate reader (Perkin Elmer, Shelton, CT). Data were expressed as relative luminescence units.
For `Cc1ncc(COP(=O)(O)O)c(C=O)c1O`, the “activity change, negative = inhibition” value is 10.6% [at 52.9 µM].

On to `CC(C(=O)O)c1cccc(Oc2ccccc2)c1` (stereo not given), for which the “activity change, negative = inhibition” value is 25.9% [at 52.9 µM].

Consider `CCCc1ncc(C[n+]2ccccc2C)c(N)n1`, for which the “activity change, negative = inhibition” value is 10.8% [at 52.9 µM].

Consider `C[N+](C)(CCOc1ccccc1)Cc1cccs1`, for which the “activity change, negative = inhibition” value is 2.32% [at 52.9 µM].

As for `Cc1ccc(C(=O)c2ccccc2)cc1`, the “activity change, negative = inhibition” value is 104%.

In the case of `CN(C)CCCN(C)CCCN(C)C`, the “activity change, negative = inhibition” value is 8.08%.

In the case of `COCCOCC(OC)OC`, the “activity change, negative = inhibition” value was 5.42% [at 52.9 µM].

On to `CC(=O)N[C@H]1[C@H]([C@H](O)[C@H](O)CO)OC(C(=O)O)=C[C@@H]1N=C(N)N`, for which the “activity change, negative = inhibition” value is 0.703% [at 52.9 µM].

For the molecule `CCCCc1ccc2c(n1)[C@@H](c1ccc(OC)cc1C[C@H](C)C(=O)O)[C@H](C(=O)O)[C@H]2c1ccc2c(c1)OCO2`, the “activity change, negative = inhibition” value is 10.3%.

`Cc1ccccc1N=C(N)N=C(N)N`: the “activity change, negative = inhibition” value was -16.1%.

For `CC12CCC(C(=O)C1=O)C2(C)C` (stereo not given), the “activity change, negative = inhibition” value is 14%.

In the case of `Cc1ccc(C(=O)c2ccc(CC(=O)O)n2C)cc1`, the “activity change, negative = inhibition” value is 8.17% [at 52.9 µM].

`CCC1C(=O)OCC1Cc1cncn1C` (stereo not given): the Potency was 11 µM (active).

`CCN[C@H]1C[C@H](C)S(=O)(=O)c2sc(S(N)(=O)=O)cc21`: the “activity change, negative = inhibition” value was -32.8% [at 52.9 µM].

Take `CN1CCN(c2cc3c(nn2)Oc2ccccc2N3C)CC1`: the activity change, negative = inhibition was 7.5% [at 23.6 µM].

Regarding `C=C[Si](OC(C)=O)(OC(C)=O)OC(C)=O`, the Potency is 39.9 µM (active).

With `CC(=O)c1ccccc1[N+](=O)[O-]`, the “activity change, negative = inhibition” value is 26.4%.

Consider `CCCO[Si](OCCC)(OCCC)OCCC`, for which the “activity change, negative = inhibition” value is 4.89%.

As to `CCCCCC(=O)OCCc1ccccc1`, the “activity change, negative = inhibition” value was 11%.

Regarding `[K+]`, the “activity change, negative = inhibition” value was -0.248%.

`CCN1C=CN(C)C1C` (stereo not given): the “activity change, negative = inhibition” value was -0.554%.

Regarding `CC[N+](C)(CC)CCOC(=O)C1c2ccccc2Oc2ccccc21`, the “activity change, negative = inhibition” value is 69.8% [at 52.9 µM].

Regarding `O=C(O)CCCC[P+](c1ccccc1)(c1ccccc1)c1ccccc1`, the “activity change, negative = inhibition” value is 9.32% [at 52.9 µM].

Consider `NC(CCC(=O)O)C(=O)O` (stereo not given), for which the “activity change, negative = inhibition” value is 9.46%.

As for `COC(=O)Nc1ccc(Cl)c(Cl)c1`, the “activity change, negative = inhibition” value is -0.328%.

As to `CCCn1cc[n+](C)c1C`, the “activity change, negative = inhibition” value was 5.67%.

With `C=COCC1CCC(COC=C)CC1` (stereo not given), the “activity change, negative = inhibition” value was 6.71%.

On to `O=S(=O)(O)c1cc(O)c(O)c(S(=O)(=O)O)c1`, for which the “activity change, negative = inhibition” value was 2.89%.

Regarding `CCCCCCCCCC[N+](C)(C)[O-]`, the “activity change, negative = inhibition” value is -16.2%.

For `CC(C)(C)C(=O)Oc1ccc(S(=O)(=O)Nc2ccccc2C(=O)NCC(=O)O)cc1`, the “activity change, negative = inhibition” value is 27.2% [at 52.9 µM].

For `C[N+]12CCC(CC1)C(OC(=O)C(O)(c1ccccc1)c1ccccc1)C2` (stereo not given), the “activity change, negative = inhibition” value is -0.516% [at 52.9 µM].

Take `CC1(C)[C@@H]2CC[C@@]1(C)[C@H](O)C2`: the “activity change, negative = inhibition” value is 2.9%.

As to `COc1ccc2cc1Oc1cc3c(cc1OC)CC[N+](C)(C)[C@H]3Cc1ccc(cc1)Oc1c(OC)c(OC)cc3c1[C@@H](C2)[N+](C)(C)CC3`, the “activity change, negative = inhibition” value is -23.1% [at 52.9 µM].

As to `OCCc1ccccn1`, the “activity change, negative = inhibition” value was 1.06%.

`O=S(=O)(O)c1cccc2ccccc12`: the “activity change, negative = inhibition” value is 5.54%.

Take `CC(C)(CCC(=O)O)C(=O)O`: the “activity change, negative = inhibition” value is 5.9%.

For `CCC(C(=O)NC(=O)NC(C)=O)c1ccccc1` (stereo not given), the “activity change, negative = inhibition” value was 5.96% [at 52.9 µM].

Consider `O=[N+]([O-])c1ccc(/C=N\O)o1`, for which the “activity change, negative = inhibition” value is -3.84% [at 52.9 µM].

For `COc1c(N2CCNC(C)C2)c(F)cc2c(=O)c(C(=O)O)cn(C3CC3)c12` (stereo not given), the “activity change, negative = inhibition” value is 0.866% [at 52.9 µM].

Turning to `Cc1cccc(C)c1NC(=O)CC12CCCN1CCC2`, the “activity change, negative = inhibition” value was -7.61% [at 52.9 µM].

For the origin of these results see PubChem BioAssay (Tox21).
